According to PubChem BioAssay AID1347076 (National Center for Advancing Translational Sciences (NCATS), 2019):
About 13,000 (3.2%) of roughly 400,000 compounds were called active. About 18% were inconclusive and are not listed. Calls follow the shape of the dose curve; as a rule, active = well fitted cell-killing curve with a large enough effect; inconclusive = small, poorly fitted or top-dose-only effect, or effect the other way; inactive = flat fitted curve, though single readings scatter. The entries come from a sample that favours actives as a whole.

Test: qHTS assay for MDR1-selective chemotherapeutics: Primary screen using the drug-selected MDR subline cells KB-V1; also: nearly all actives have a fitted effect of over 60% in size
Conditions: KB-V1 MDR cells viability, CellTiter-Glo, 72 h; series mostly up to 46.1 µM; activity change, negative = cytotoxicity: at the top concentration
How it was run: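 KB-V1 MDR subline cells in DMEM (phenol-red free, 10% FBS) exposed to compounds in qHTS concentration series for 72 h at 37 degrees C. Viability read by CellTiter-Glo luminescence; concentration-effect curves fitted after normalization and correction.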
% is scaled to controls: 0 for no effect and ±100 for the full control effect; potency is read from the fitted curve at half-maximal effect.

Row | SMILES | activity change, negative = cytotoxicity | Potency
1 | CCOc1ncccc1C(=O)Nc1ccc2c(c1)OCCO2 | -3.64% (inactive) | 
2 | c1ccc2c(c1)nnn2-c1ccncc1 | 0.884% (inactive) | 
3 | Cc1c(C(=O)Nc2ccccc2)sc2nc3n(c(=O)c12)CCCCC3 | 0% (inactive) | 
4 | Cc1ccccc1NC(=O)Cc1nc(COC(=O)CNC(=O)c2ccc(Cl)cc2Cl)cs1 | 19.5% (inactive) | 
5 | Cc1nc2c(-c3ccccc3)c(C)nn2c(C)c1CCC(=O)NCCc1ccccc1 | -0.983% (inactive) | 
6 | CC1(C)NC(=O)N(CC(=O)Nc2ccc(-c3ccccc3)cc2)C1=O | 6.88% (inactive) | 
7 | Brc1ccc2ncnc(NCc3cccnc3)c2c1 | 3.72% (inactive) | 
8 | CCCCCCCNc1ccc(/C=C/c2ccnc3ccccc23)cc1 | -14.4% (inactive) | 
9 | CCOC(=O)c1c(NC(=S)SC)sc(C(=O)N2CCc3ccccc3C2)c1C | 10.7% (inactive) | 
10 | CC(C)(C)c1ccc(C(=O)NNC(=O)Cc2ccccc2)cc1 | 3.78% (inactive) | 
11 | CC1CCN(Cc2nc(-c3ccc(Cl)cc3)no2)CC1 | 0.287% (inactive) | 
12 | C[C@@H]1CC2=C(C(=O)OC(C)(C)O2)[C@@H](C2CC2)O1 | 0% (inactive) | 
13 | CN(Cc1ccccc1)C(=O)CSc1nc2ccccc2[nH]1 | -16% (inactive) | 
14 | O=C(NCc1ccccn1)C1CCN(S(=O)(=O)c2ccc(Br)cc2)CC1 | 5.38% (inactive) | 
15 | O=C(CSc1nc(C2CC2)nc2ccccc12)Nc1ccc2c(c1)OCCO2 |  | 14.6 µM (active)
16 | COc1ccc(Cl)cc1NC(=O)COC(=O)C(CC(C)C)N1C(=O)C2CC=CCC2C1=O (stereo not drawn) |  | 10.3 µM (active)
17 | CCCCC[C@@H]1C=C(C(=O)OCC)[C@H](c2ccccc2)N1S(=O)(=O)c1ccc(C)cc1 | -28.5% (inactive) | 
18 | CCCNC(=O)CSc1nc(Cc2ccccc2)nc2ccccc12 | -19.6% (inactive) | 
19 | COc1cccc(CN(C)C(=O)CC[C@H]2O[C@@H](n3cnc4c(NC(=O)c5ccccc5)ncnc43)[C@H](O)[C@@H]2O)c1 | 1.92% (inactive) | 
20 | CC(C)(C)c1ccc(C(=O)C[N+]2(C)CCCc3ccccc32)cc1 (stereo not drawn) | 0.231% (inactive) | 
21 | COc1ccc2c(c1)CCc1c(C(=O)Nc3cc(C)ccc3O)noc1-2 | 11.3% (inactive) | 
22 | O=S(=O)(ON(c1ccccc1)S(=O)(=O)c1ccccc1)c1ccccc1 |  | 23.1 µM (active)
23 | O=C(NOCc1ccccc1)c1cccc([N+](=O)[O-])c1 | -0.0129% (inactive) | 
24 | CC(=O)Nc1cnc(-c2ccc(O)cc2C)cn1 | -0.324% (inactive) | 
25 | Cc1ccc(NC(=O)/C(=C/c2ccc([N+](=O)[O-])cc2)NC(=O)c2ccccc2)cc1 | -3.11% (inactive) | 

Row | SMILES | activity change, negative = cytotoxicity | Potency
26 | COc1cccc(-c2cnc3c(NC(C)=O)cc(-c4cccc(NC(C)=O)c4)cn23)c1 | 3.14% (inactive) | 
27 | COc1ccc(OC)c(Cc2nnc(CCC(=O)NC3CCCC3)o2)c1 | -5.46% (inactive) | 
28 | O=C(CCCN1C(=O)C(c2ccccc2)Oc2cccnc21)Nc1ccccc1Br (stereo not drawn) | -25.5% (inactive) | 
29 | Cn1c(=O)n(C)c2cc(S(=O)(=O)N3CCCc4ccccc43)ccc21 |  | 8.2 µM (active)
30 | COc1ccc(C(=O)NCc2nnc(SCCOc3ccccc3)n2C)cc1 | -6.27% (inactive) | 
31 | Cc1ccc(OCCCCN2CCCCC2)c(Br)c1 |  | 16.4 µM (active)
32 | Cc1ccc(N(Cc2ccc(C(=O)Nc3ccccc3C(=O)NCc3ccco3)cc2)S(C)(=O)=O)cc1C |  | 2.06 µM (active)
33 | OC[C@@H]1CN(Cc2cccs2)C[C@H](n2cnc3c(Nc4ccccc4)ncnc32)O1 | -0.405% (inactive) | 
34 | Cc1nn(-c2ccccn2)c2c1C(c1ccncc1)C1=C(CC(C)(C)CC1=O)N2 (stereo not drawn) | -6.62% (inactive) | 
35 | FC(F)(F)Oc1ccccc1C(c1nnnn1C1CCCCC1)N1CCN(C/C=C/c2ccccc2)CC1 (stereo not drawn) | 0% (inactive) | 
36 | CN(Cc1ccccc1)c1ccc(/C=C/c2ccnc3ccccc23)cc1 | -10.1% (inactive) | 
37 | O=C(CSc1nnc(-c2ccncc2)n1-c1ccccc1)Nc1ccc(Cl)c(Cl)c1 | 0.115% (inactive) | 
38 | CC1(C)CC(=O)C2=C(C1)Nc1cc(C(=O)c3ccccc3)ccc1NC2c1ccccn1 (stereo not drawn) |  | 20.6 µM (active)
39 | COCCNc1nc(N)c([N+](=O)[O-])c(NCCO)n1 | 3.27% (inactive) | 
40 | CC(=O)NCCNC(=O)c1cc(-c2cccc3ccccc23)nc2ccccc12 | -9.24% (inactive) | 
41 | COc1cccc(NC(=O)CSc2nnc(-c3cccnc3)o2)c1 | -1.74% (inactive) | 
42 | COc1ccc(S(=O)(=O)N/N=C\c2ccc(OC)c(COc3ccc(C)cc3[N+](=O)[O-])c2)cc1 | -2.85% (inactive) | 
43 | COc1cc(CNCCSc2nnnn2C)ccc1OCc1ccc(Cl)cc1Cl | 0% (inactive) | 
44 | COc1cc(C2CC(=O)Oc3cc(OC)c(OC)c(OC)c32)cc(OC)c1OC (stereo not drawn) | -0.0159% (inactive) | 
45 | CC(NC(=O)Cn1cc(C(F)(F)F)cc(Cl)c1=O)c1ccccc1 (stereo not drawn) | -0.457% (inactive) | 
46 | CCOC(=O)N1CCN(C(=O)C[C@@H]2C[C@@]3(C(=O)OC)CCCCC=C3N(CCC3=CCCCC3)C2=O)CC1 | 0% (inactive) | 
47 | O=C(NC(C(=O)NCCN1CCOCC1)C12CC3CC(CC(C3)C1)C2)C1CCCCC1 (stereo not drawn) |  | 14.6 µM (active)
48 | c1ccc(Cn2nnc3c(NCC4CC4)ncnc32)cc1 | -7.11% (inactive) | 
49 | CCOC(=O)c1c(NC(=O)COC(=O)c2ccc(S(=O)(=O)C(F)F)cc2)sc(C(=O)N(C)C)c1C | -11.7% (inactive) | 
50 | CCOc1ccc(C(=O)Nc2ccc3nc4c(c(Nc5ccccc5OC)c3c2)CCCC4)cc1 | 0% (inactive) | 

Row | SMILES | activity change, negative = cytotoxicity | Potency
51 | CCN(CC)S(=O)(=O)c1cccc(NC(=O)c2ccc(S(=O)(=O)N3CCCC3)cc2)c1 | -0.979% (inactive) | 
52 | O=C(C1CC1)N1CCN=C1SCc1ccc(Cl)cc1 | 0% (inactive) | 
53 | O=c1c(=O)n(Cc2c(F)cccc2Cl)ccn1Cc1ccccc1 | 10.3% (inactive) | 
54 | N#CNC1=NCN(CCc2ccccc2)CN1 | 4.58% (inactive) | 
55 | Fc1ccccc1COc1ccccc1CNCc1ccncc1 |  | 6.51 µM (active)
56 | CC12CCC(C(=O)N(NC(=O)c3ccccc3O)C1=O)C2(C)C (stereo not drawn) |  | 3.26 µM (active)
57 | CNC(=S)NNC(=O)c1sccc1OCc1ccccc1 | -21.8% (inactive) | 
58 | Cc1ccccc1C#CC1=CC(=O)CC(C)(C)C1 | 20.2% (inactive) | 
59 | O=C(Cc1cccs1)Nc1cccc(-c2nc3ccccc3[nH]2)c1 |  | 16.4 µM (active)
60 | O=C(Nc1cc(F)ccc1F)c1ccc2c(=O)n3c(nc2c1)CCC3 | 1.07% (inactive) | 
61 | CCOC(=O)c1cccc(NC(=O)CCn2nnc3ccccc32)c1 |  | 8.2 µM (active)
62 | COc1cccc(N2CCN(C(=O)CCCCCn3c(=O)[nH]c4ccccc4c3=O)CC2)c1 | 1.41% (inactive) | 
63 | COc1ccccc1N1CCN(Cc2cc(OC)c3c(c2)OCO3)CC1 | -7.05% (inactive) | 
64 | COc1ccc(Nc2cc(C(=O)NCCCN(C)c3ccccc3)c3ccccc3n2)c(OC)c1 | 3.15% (inactive) | 
65 | Cc1ccc(-c2csc3nnc(SCC(=O)NCc4ccco4)n23)cc1 |  | 9.2 µM (active)
66 | O=C(COc1ccc2oc3c(c2c1)CCCC3)Nc1ccccn1 | -4.62% (inactive) | 
67 | COc1ccc(/C=C/C(=O)Nc2ccc3c(c2)OCCO3)cc1OC |  | 20.6 µM (active)
68 | O=C(NCc1ccccn1)[C@@H]1CCCN1C(=O)[C@@H]1CCCN1C(=O)c1ccccc1 | -11.2% (inactive) | 
69 | Cc1cc(O)cc(O)c1C(=O)Cc1cnn(-c2ccccc2)c1 |  | 16.4 µM (active)
70 | COc1cc(C=NC2CCCCC2)ccc1O | 5.52% (inactive) | 
71 | O=c1cc(CSc2ncn[nH]2)[nH]c2ccc(F)cc12 | 3.56% (inactive) | 
72 | Nc1nc(NCCCN2CCOCC2)nc(Nc2ccccc2)c1[N+](=O)[O-] |  | 23.1 µM (active)
73 | CCOc1ccc2nc(N3CCCC(C(=O)Nc4cc(C)ccc4C)C3)sc2c1 (stereo not drawn) | 5.92% (inactive) | 
74 | Cc1ccc(C)c(C(O)c2ncc(-c3cccc4ccccc34)[nH]2)c1 (stereo not drawn) | 3.86% (inactive) | 
75 | CN(C)CCN1CCN(c2cc(-c3cccc(Cl)c3)nc3ccnn23)CC1 | 7.25% (inactive) | 

Row | SMILES | activity change, negative = cytotoxicity | Potency
76 | CN(C)CCCOc1ccc(-c2ccc3nccn3c2)cn1 | 5.43% (inactive) | 
77 | Cc1nn(-c2ccccc2)nc1C(=O)OCC(=O)N1CCCCC1C (stereo not drawn) |  | 23.1 µM (active)
78 | COC(=O)C(C)Oc1ccc2c(c1)O/C(=C\c1cccc(Br)c1)C2=O (stereo not drawn) | 12.6% (inactive) | 
79 | O=C1c2ccccc2C(=O)N1CCC#Cc1ccc2cc(C3(O)CCCCC3)oc(=O)c2c1 | 4.63% (inactive) | 
80 | CC(=O)N1c2ccc(S(=O)(=O)N3CCCC(C(=O)Nc4cccc(Cl)c4)C3)cc2CC1C (stereo not drawn) | -8.22% (inactive) | 
81 | CSc1ccc(CN2CCC2(C)C(=O)NCc2ccccc2Br)cc1 (stereo not drawn) | -11.6% (inactive) | 
82 | CCOC(=O)C1CCCN(C(=O)c2cccc(S(=O)(=O)N3CCOCC3)c2)C1 (stereo not drawn) | -5.97% (inactive) | 
83 | CCc1nc2c(OCCOc3ccccc3)cccn2c1N(C)C(=O)c1ccc(OC)cc1 | -18.3% (inactive) | 
84 | Cc1onc(NC(=O)c2ccc([N+](=O)[O-])o2)c1Br | 0% (inactive) | 
85 | COc1ccc(NC(=O)N(C)C[C@H]2Oc3ncc(C#C[C@@H](C)O)cc3C(=O)N([C@H](C)CO)C[C@H]2C)cc1 | -2.19% (inactive) | 
86 | CC(=O)Nc1cccc(-c2csc(Nc3cccc(C)n3)n2)c1 |  | 20.6 µM (active)
87 | CN(C)CCNC(=O)c1ccc(Cl)c2cc3ccccc3nc12 |  | 2.06 µM (active)
88 | N#CCC(=O)N/N=C/c1cn(Cc2ccc3ccccc3c2)c2ccccc12 | -0.985% (inactive) | 
89 | COc1ccc(NC(=O)N2CCCC(C(=O)Nc3ccccc3OC)C2)cc1 (stereo not drawn) | 3.84% (inactive) | 
90 | Cc1ccnc(SC2CC(=O)N(c3ccccc3)C2=O)n1 (stereo not drawn) | 18.5% (inactive) | 
91 | Oc1cc2c(cc1O)CN(C(=S)NCCc1ccc(Cl)cc1)CCC2 |  | 14.6 µM (active)
92 | NC(=O)C1CCN(C(=O)c2cccc(NC(=O)c3nsc4ccccc34)c2)CC1 | 0% (inactive) | 
93 | Cc1[nH]c2c(C(=O)N3CCCC(CCC(=O)NCc4ccccc4F)C3)cccc2c1C (stereo not drawn) |  | 16.4 µM (active)
94 | CCOC(=O)/C(=C\c1ccc([N+](=O)[O-])cc1)C(=O)c1cc(C(C)=O)c(Nc2ccccc2)s1 |  | 8.2 µM (active)
95 | COc1ccc(N(CC(=O)N2CCCCCC2)S(=O)(=O)c2ccccc2)cc1 | -14.8% (inactive) | 
96 | Cc1ccc(S(=O)(=O)NCc2nc3ccccc3c(=O)n2N)cc1 | 4.72% (inactive) | 
97 | CC(C)CCC(=O)Nc1cc(S(=O)(=O)N2CCOCC2)ccc1N1CCCC1 | -19.5% (inactive) | 
98 | CCOC(=O)N1CCN(C(c2ccnc3ccccc23)c2nnnn2-c2c(C)cccc2C)CC1 (stereo not drawn) | -13.6% (inactive) | 
